# Source: article PMC6925144, “A prospective compound screening contest identified broader inhibitors for Sirtuin 1” (Scientific Reports, 2019)
# Molecular target: NAD-dependent deacetylase Sirtuin 1 (human, UniProt Q96EB6)
# Assay: primary screen, percent inhibition; higher = more effect of the substance
# Parameters: mean of n = 4
# Conditions: 10 µM
# Experimental: Note that the inhibitory assay was conducted with NAD+.
# Sequence of NAD-dependent deacetylase Sirtuin 1 (Q96EB6 2-747 limits assumed): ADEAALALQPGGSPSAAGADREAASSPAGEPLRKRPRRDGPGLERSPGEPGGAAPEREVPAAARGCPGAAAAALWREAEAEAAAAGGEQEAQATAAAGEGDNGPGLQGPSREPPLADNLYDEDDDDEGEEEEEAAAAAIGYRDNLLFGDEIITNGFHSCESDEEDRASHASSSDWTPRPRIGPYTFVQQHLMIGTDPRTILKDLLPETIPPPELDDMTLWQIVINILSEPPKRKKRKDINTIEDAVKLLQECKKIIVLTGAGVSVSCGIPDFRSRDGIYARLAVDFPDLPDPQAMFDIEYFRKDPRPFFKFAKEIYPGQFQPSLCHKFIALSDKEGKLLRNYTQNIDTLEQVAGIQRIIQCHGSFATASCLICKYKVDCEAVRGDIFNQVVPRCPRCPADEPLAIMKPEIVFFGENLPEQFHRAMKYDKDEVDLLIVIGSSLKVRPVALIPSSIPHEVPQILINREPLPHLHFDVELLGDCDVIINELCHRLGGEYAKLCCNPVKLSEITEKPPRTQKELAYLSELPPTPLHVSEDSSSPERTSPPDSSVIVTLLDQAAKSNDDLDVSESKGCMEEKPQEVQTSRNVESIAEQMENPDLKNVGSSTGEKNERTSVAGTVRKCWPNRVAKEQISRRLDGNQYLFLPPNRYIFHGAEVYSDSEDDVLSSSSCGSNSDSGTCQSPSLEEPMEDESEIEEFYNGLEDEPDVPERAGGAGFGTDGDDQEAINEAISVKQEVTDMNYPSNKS
SMILES,TSA(without NAD+) / Inhibitory assay (Promega kit) / Mean (%),TSA(with NAD+) / Inhibitory assay (Promega kit) / Mean (%)
O=C1/C(=C/c2cnn(-c3ccccc3)c2)Oc2cc(O)ccc21,9.45,
COc1ccc(NC(=O)c2ccc(NC(=O)COC(=O)C34CC5CC(CC(Br)(C5)C3)C4)cc2)cc1,17.2,
COc1ccc(N(C)S(=O)(=O)c2cccc(C(=O)Nc3ccc4ccccc4c3)c2)cc1,-4.02,
Cc1sc2nc(-c3cccs3)nc(N3CCC(C(N)=O)CC3)c2c1C,-0.574,
O=C(Nc1cccc(S(=O)(=O)N2CCOCC2)c1)c1cn(-c2ccccc2)nc1-c1ccc(Cl)cc1,13.8,
N#CC(C(=O)c1ccc(NS(=O)(=O)c2ccccc2)cc1)c1nc(-c2ccccn2)cs1 (stereo not shown),-150,
Cc1ccc(N(C)S(=O)(=O)c2cccc(C(=O)Nc3ccc(Br)c(C)c3)c2)cc1,,27
Cc1nc(N2CCC(C(N)=O)CC2)c2c3c(sc2n1)CCCCC3,14.5,
CCCCCCCCNC(=O)/C(C#N)=C/c1c[nH]c2ccccc12,9.56,
Cc1ccc(C(=O)Nc2ccc(NC(=O)NCC3CCCO3)cc2)cn1 (stereo not shown),-1.1,
CN(c1ccccc1)S(=O)(=O)c1cccc(NC(=O)CCCc2c[nH]c3ccccc23)c1,-10.4,
CC(=C/c1ccccc1)/C=N/NC(=O)c1cc(-c2ccc(C)cc2)n[nH]1,0.0522,
O=C1NC(=O)c2ccccc2/C1=C\NNC(=O)C12CC3CC(CC(C3)C1)C2,,27.6
Cc1nc(N2CCC(C(N)=O)CC2)c2c3c(sc2n1)CCCC3,11.5,
COc1ccc2cc(/C=C/C(=O)Nc3ccc(C(N)=O)cc3)ccc2c1,,19.8
NC(=O)C1CCN(c2nc(CSc3ccccc3)nc3sc4c(c23)CCCC4)CC1,12.9,
CCn1c2ccccc2c2cc(NC(=O)C(C)OC(=O)c3cccc(S(=O)(=O)Nc4ccc(Cl)cc4)c3)ccc21 (stereo not shown),23.9,
Cc1ccc(C(=O)Nc2nc3ccc(NS(=O)(=O)c4ccc5c(c4)CCC(=O)N5)cc3s2)s1,31.3,
Cc1cccc(NS(=O)(=O)c2cccc(C(=O)OCC(=O)NC(=O)NC34CC5CC(CC(C5)C3)C4)c2)c1,,31
Cc1ccc(N(C)S(=O)(=O)c2cccc(C(=O)Nc3ccc(C(N)=O)cc3)c2)cc1,0.783,

SMILES,TSA(without NAD+) / Inhibitory assay (Promega kit) / Mean (%),TSA(with NAD+) / Inhibitory assay (Promega kit) / Mean (%)
COC(=O)c1cc(-c2csc(NC(=O)c3cccc(NC(=O)c4cnoc4C)c3)n2)c[nH]1,30.1,
NC1=Nc2nc3ccccc3n2C(c2ccc(-c3ccc(C(=O)O)cc3)o2)N1 (stereo not shown),17.6,
NCc1nc2c(cnn2-c2ccccc2)c(=O)[nH]1,62.5,
Cc1nc(-c2ccc(CCNC(=O)c3ccc(NC(=O)c4cccs4)cc3)s2)cs1,27,
CCOc1cc(/C=N/NC(=O)c2cc3c(s2)CCCC3)ccc1OCC(=O)Nc1cccc(C(F)(F)F)c1,-2.14,
COc1ccc(N(C)S(=O)(=O)c2cccc(C(=O)Nc3ccc(Br)cc3)c2)cc1,,29.2
Cc1ccc([N+](=O)[O-])cc1S(=O)(=O)Nc1ccc(C(=O)OC(C)C(=O)NC23CC4CC(CC(C4)C2)C3)cc1 (stereo not shown),-3.81,
O=C(CSc1nnnn1-c1ccc(O)cc1)N1N=C(c2ccc3ccccc3c2)CC1c1ccccc1 (stereo not shown),28.5,
O=C1/C(=C/NNC(=O)C23CC4CC(CC(C4)C2)C3)c2ccccc2C(=O)N1Cc1ccccc1,-173,
COc1ccc(N(C)S(=O)(=O)c2cccc(C(=O)Nc3ccc(-n4cnnn4)cc3)c2)cc1,26.1,
O=C(NC(=S)Nc1ccc(-c2nc3ccccc3[nH]2)cc1)C12CC3CC(CC(C3)C1)C2,22.7,
Oc1cccc2c1Cc1c-2nc2ccc(Cl)cc2c1-c1ccccc1Cl,,24.3
Cc1sc2nc(CSc3ccccc3)nc(N3CCC(C(N)=O)CC3)c2c1C,-36.8,
Cc1cc(F)ccc1N1CCCC(Nc2ccc3nnnn3n2)C1 (stereo not shown),6.7,
COc1ccc(NC(=O)CSc2nnc(Nc3ccc(SC(F)F)cc3)s2)cc1OC,16.2,
NC(=O)C1CCN(c2nc(-c3cccs3)nc3sc4c(c23)CCCC4)CC1,0.0174,
COc1ccc(N(C)S(=O)(=O)c2cccc(C(=O)Nc3ccc(Cl)cc3)c2)cc1,,17.6
NC(=O)C1CCN(c2nc(-c3cccnc3)nc3sc4c(c23)CCCC4)CC1,,39.7
O=C(NN/C=C1/C(=O)N(c2cccc(C(F)(F)F)c2)C(=O)c2ccccc21)c1cccc(S(=O)(=O)Nc2ccccc2Cl)c1,-38.6,
O=C1NC(=S)NC(=O)C1=Cc1cn(-c2ccccc2)nc1-c1cc2ccccc2o1,,57.2
